PMC7862700, “An all-to-all approach to the identification of sequence-specific readers for epigenetic DNA modifications on cytosine”

Tests used:
Test in all cases: DAPPL (digital affinity profiling via proximity ligation, sequencing); 10 mM Tris-HCl pH 7.5, 50 mM NaCl, 1 mM DTT, 4% glycerol, room temperature, 30 min; GST-TFs on glutathione beads, 16-mer random dsDNA library, 0.1% formaldehyde crosslink after washing; high values mean tight binding
Details in all cases: protein: recombinant; tags: N-terminal GST; dsDNA, one strand shown
ELK1 = biological target: T1, ELK1 (Homo sapiens, UniProt P19419 1-428)
T1 sequence: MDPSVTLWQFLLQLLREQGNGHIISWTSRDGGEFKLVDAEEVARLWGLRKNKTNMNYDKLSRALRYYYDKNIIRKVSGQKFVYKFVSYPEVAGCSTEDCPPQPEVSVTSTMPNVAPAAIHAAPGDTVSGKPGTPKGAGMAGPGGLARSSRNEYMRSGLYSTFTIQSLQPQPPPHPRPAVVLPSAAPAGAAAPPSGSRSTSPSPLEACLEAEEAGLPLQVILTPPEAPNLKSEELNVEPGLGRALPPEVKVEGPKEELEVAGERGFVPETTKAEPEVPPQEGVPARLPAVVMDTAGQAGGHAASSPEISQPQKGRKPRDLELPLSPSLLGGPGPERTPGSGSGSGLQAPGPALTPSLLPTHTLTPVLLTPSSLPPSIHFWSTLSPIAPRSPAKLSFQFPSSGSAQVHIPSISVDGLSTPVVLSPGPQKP
Method in brief: (§1)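 Beads coated with glutathione captured GST-fused human transcription factors that had been expressed in yeast, and the factors were then given DNA barcodes and pooled with a tag-only sample. The pools were incubated with 200 nmole of a random double-stranded 16-mer DNA library in Tris/NaCl/DTT/glycerol buffer for 30 min at room temperature, washed, crosslinked with 0.1% formaldehyde and proximity-ligated with BsaI/T4 ligase at 37 °C for 1 h. PCR amplification and Illumina NextSeq500 sequencing came last. Binding signal is each hexamer's read frequency for a factor divided by its frequency for the tag-only sample.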

GABPA = biological target: T2, GABPA (Homo sapiens, UniProt Q06546 1-454)
T2 sequence: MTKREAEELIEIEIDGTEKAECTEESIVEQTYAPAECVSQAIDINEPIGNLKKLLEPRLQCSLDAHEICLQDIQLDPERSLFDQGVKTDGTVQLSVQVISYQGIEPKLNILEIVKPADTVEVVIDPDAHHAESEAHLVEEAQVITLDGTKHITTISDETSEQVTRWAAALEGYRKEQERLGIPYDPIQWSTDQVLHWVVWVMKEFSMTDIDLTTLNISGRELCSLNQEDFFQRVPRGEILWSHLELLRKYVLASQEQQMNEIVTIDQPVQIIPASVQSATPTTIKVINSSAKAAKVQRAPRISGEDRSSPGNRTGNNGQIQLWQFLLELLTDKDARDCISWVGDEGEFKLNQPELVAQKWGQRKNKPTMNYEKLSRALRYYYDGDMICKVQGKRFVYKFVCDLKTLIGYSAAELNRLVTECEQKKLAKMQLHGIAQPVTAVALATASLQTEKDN
Method in brief: as §1

ERG = biological target: T3, ERG (Homo sapiens, UniProt P11308 1-479)
T3 sequence: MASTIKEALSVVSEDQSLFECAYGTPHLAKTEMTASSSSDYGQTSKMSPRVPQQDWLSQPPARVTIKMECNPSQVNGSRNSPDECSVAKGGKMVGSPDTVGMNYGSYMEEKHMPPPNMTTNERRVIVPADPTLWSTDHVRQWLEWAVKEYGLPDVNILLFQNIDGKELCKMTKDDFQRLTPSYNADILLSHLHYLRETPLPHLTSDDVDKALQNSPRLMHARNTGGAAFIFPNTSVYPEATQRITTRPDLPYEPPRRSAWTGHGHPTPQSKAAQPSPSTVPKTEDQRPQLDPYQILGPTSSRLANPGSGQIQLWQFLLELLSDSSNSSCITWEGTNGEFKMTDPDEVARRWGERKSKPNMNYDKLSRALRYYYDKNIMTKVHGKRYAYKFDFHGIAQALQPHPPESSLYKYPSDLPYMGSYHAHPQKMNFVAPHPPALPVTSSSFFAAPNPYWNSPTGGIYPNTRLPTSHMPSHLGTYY
Method in brief: as §1

ELF1 = ELF1 (Homo sapiens, UniProt P32519 1-619)
Chain of ELF1 (P32519 whole entry): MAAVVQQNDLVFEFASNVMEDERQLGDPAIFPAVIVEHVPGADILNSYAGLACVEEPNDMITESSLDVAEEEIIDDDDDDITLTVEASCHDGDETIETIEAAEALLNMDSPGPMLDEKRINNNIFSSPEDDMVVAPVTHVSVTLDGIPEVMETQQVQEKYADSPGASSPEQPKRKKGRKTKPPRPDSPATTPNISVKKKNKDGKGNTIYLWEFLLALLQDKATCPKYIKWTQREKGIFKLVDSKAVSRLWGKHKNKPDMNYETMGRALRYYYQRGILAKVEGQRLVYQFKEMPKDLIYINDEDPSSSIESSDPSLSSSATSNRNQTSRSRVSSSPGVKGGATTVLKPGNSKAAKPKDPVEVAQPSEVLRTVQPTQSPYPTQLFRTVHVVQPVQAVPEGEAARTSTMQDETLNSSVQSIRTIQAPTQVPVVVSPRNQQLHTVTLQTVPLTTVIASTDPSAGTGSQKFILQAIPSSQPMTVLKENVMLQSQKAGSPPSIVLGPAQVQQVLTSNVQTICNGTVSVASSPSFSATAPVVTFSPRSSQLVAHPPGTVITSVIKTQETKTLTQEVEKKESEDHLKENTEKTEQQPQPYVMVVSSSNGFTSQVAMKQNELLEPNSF
Method in brief: as §1

EHF = biological target: T4, EHF (Homo sapiens, UniProt Q9NZC4 1-300)
T4 sequence: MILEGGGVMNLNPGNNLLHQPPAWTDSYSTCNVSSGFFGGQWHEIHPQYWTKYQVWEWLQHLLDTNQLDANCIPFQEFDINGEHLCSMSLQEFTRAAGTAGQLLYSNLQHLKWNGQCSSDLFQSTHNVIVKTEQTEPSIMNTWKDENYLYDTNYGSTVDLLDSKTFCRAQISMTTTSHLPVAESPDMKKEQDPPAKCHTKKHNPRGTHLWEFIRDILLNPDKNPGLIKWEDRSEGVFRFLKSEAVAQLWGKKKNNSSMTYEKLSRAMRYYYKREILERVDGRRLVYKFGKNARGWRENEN
Method in brief: as §1

SPIB = SPIB (Homo sapiens, UniProt Q01892 1-262)
Chain of SPIB (Q01892 whole entry): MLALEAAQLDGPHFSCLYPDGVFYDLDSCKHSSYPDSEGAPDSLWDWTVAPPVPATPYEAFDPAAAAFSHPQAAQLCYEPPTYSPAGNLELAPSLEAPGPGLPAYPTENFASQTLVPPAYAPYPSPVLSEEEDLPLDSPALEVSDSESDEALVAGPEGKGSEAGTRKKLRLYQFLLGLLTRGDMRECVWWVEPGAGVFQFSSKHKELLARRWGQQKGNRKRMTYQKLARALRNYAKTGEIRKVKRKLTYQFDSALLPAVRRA
Method in brief: as §1

ELK3 = biological target: T5, ELK3 (Homo sapiens, UniProt P41970 1-407)
T5 sequence: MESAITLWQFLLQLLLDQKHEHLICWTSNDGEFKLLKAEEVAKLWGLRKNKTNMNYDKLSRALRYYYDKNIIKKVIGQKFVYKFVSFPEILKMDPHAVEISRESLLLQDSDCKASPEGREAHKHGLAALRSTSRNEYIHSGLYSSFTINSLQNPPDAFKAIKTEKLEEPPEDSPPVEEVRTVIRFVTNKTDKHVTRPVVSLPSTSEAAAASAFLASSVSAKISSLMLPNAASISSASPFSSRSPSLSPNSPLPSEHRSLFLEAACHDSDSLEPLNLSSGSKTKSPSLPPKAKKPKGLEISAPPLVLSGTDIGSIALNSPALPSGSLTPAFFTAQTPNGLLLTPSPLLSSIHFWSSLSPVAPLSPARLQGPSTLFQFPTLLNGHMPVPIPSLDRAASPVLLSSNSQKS
Method in brief: as §1

SPIC = biological target: T6, SPIC (Homo sapiens, UniProt Q8N5J4 1-248)
T6 sequence: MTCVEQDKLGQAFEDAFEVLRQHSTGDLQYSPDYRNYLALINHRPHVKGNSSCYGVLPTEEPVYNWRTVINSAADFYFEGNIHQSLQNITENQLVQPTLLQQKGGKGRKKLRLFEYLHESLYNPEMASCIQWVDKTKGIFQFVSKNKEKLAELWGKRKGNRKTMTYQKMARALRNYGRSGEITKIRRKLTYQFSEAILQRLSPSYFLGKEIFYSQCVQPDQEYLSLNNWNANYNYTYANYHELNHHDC
Method in brief: as §1

ELF4 = ELF4 (Homo sapiens, UniProt Q99607 1-663)
Chain of ELF4 (Q99607 whole entry): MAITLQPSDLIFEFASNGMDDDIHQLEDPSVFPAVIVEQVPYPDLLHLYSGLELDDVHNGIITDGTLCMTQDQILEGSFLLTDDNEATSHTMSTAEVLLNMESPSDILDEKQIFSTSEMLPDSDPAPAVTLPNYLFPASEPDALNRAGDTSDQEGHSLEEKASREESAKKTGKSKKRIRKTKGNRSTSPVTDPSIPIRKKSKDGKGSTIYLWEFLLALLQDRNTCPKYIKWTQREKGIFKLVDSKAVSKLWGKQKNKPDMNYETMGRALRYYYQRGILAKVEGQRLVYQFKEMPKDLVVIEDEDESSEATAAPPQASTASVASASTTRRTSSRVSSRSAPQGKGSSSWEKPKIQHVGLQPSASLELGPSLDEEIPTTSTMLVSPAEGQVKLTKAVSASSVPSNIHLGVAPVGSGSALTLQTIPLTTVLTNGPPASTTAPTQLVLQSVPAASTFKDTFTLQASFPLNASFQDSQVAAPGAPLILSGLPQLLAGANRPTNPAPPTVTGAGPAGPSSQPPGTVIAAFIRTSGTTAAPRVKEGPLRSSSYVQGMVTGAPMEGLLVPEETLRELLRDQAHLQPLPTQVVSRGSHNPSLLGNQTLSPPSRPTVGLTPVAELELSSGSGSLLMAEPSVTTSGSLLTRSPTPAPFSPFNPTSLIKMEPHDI
Method in brief: as §1

ELK4 = biological target: T7, ELK4 (Homo sapiens, UniProt P28324-2 1-405)
T7 sequence: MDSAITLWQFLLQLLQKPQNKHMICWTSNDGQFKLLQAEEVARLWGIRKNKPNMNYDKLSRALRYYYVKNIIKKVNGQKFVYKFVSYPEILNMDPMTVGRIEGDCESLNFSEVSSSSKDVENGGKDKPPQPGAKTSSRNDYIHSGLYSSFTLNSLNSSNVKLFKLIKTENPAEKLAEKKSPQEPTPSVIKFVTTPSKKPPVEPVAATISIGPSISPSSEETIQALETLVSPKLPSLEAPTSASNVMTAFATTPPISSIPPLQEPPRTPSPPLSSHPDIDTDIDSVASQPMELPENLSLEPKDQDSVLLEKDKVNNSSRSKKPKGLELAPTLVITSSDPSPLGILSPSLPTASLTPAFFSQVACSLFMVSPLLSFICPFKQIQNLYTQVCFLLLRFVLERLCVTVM
Method in brief: as §1

ETV1 = ETV1 (Homo sapiens, UniProt P50549 1-477)
Chain of ETV1 (P50549 whole entry): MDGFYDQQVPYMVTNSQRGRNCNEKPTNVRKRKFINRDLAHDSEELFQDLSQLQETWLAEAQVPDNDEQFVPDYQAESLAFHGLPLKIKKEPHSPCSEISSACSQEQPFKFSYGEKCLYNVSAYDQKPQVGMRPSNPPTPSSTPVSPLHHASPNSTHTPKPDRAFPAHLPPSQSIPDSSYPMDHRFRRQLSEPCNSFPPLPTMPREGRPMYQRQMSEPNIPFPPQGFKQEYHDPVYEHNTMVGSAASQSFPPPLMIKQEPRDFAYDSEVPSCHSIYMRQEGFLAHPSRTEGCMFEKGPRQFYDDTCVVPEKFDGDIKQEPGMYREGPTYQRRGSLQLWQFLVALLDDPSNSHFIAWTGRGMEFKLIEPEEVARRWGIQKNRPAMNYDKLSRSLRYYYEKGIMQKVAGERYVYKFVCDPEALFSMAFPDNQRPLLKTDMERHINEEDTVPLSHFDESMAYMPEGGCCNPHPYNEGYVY
Method in brief: as §1

ERF = biological target: T8, ERF (Homo sapiens, UniProt P50548 1-548)
T8 sequence: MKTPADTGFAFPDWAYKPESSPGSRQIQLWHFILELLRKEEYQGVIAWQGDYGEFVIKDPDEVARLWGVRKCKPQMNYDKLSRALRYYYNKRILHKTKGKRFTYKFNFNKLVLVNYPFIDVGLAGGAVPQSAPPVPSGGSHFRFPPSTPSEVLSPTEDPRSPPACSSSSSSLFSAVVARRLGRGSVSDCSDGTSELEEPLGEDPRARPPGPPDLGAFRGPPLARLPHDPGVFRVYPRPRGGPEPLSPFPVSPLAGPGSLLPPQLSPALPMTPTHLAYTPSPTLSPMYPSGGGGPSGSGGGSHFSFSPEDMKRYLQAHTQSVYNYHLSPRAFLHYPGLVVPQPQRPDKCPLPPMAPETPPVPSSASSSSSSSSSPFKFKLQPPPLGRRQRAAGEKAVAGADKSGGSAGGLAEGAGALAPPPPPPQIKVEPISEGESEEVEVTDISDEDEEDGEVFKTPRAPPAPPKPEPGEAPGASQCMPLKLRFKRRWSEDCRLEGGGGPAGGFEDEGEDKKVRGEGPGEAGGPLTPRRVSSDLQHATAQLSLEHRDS
Method in brief: as §1

ETV3L = biological target: T9, ETV3L (Homo sapiens, UniProt Q6ZN32 1-361)
T9 sequence: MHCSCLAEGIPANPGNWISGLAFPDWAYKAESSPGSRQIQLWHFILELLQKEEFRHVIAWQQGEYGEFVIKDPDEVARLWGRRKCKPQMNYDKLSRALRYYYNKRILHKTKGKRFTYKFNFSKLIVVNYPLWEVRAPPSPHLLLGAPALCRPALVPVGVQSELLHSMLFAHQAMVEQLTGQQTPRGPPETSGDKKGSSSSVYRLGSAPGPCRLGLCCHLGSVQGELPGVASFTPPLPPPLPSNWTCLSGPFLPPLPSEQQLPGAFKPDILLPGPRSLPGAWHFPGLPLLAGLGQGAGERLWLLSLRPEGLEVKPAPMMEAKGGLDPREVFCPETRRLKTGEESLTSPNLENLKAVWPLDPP
Method in brief: as §1

SPDEF = biological target: T10, SPDEF (Homo sapiens, UniProt O95238 1-335)
T10 sequence: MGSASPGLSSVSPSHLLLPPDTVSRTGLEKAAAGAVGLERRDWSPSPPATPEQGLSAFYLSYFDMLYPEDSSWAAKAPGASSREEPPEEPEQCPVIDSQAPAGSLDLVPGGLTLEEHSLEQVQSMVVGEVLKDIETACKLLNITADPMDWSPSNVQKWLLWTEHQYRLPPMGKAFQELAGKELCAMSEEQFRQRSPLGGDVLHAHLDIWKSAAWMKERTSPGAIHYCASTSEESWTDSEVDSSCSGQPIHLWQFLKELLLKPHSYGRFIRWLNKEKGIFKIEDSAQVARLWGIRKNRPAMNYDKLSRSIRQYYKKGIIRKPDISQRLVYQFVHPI
Method in brief: as §1

ETV7 = biological target: T11, ETV7 (Homo sapiens, UniProt Q9Y603 1-341)
T11 sequence: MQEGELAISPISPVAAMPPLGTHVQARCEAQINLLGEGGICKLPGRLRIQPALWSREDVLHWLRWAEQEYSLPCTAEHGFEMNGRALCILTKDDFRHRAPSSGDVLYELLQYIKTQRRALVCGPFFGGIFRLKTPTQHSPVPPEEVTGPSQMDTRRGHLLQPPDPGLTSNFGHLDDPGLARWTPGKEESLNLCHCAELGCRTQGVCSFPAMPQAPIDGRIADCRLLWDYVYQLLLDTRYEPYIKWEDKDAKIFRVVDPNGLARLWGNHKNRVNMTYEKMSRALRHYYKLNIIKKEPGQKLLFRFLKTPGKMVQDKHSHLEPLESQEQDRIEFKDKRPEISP
Method in brief: as §1

ETV3 = biological target: T12, ETV3 (Homo sapiens, UniProt P41162-2 1-143)
T12 sequence: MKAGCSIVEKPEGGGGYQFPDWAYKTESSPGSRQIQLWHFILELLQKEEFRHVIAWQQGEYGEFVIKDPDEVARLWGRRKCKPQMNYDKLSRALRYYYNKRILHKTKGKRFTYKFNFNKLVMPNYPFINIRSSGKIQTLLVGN
Method in brief: as §1

ETV6 = ETV6 (Homo sapiens, UniProt P41212 1-452)
Chain of ETV6 (P41212 whole entry): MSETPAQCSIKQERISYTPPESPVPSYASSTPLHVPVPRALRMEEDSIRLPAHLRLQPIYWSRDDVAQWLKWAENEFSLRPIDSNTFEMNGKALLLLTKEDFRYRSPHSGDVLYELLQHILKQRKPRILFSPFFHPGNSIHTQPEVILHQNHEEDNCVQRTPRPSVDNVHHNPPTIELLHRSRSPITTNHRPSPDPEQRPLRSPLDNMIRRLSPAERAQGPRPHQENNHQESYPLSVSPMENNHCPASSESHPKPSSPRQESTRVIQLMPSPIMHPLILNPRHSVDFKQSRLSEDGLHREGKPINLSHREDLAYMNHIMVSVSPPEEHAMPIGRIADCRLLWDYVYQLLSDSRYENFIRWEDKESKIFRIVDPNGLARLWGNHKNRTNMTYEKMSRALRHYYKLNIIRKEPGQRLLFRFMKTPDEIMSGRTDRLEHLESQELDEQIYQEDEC
Method in brief: as §1

CTTAAG
binding signal (ELK1): 1.11 fold enrichment (6-mer frequency, TF over GST control) | binding signal (GABPA): 1.13 fold enrichment (6-mer frequency, TF over GST control) | binding signal (ERG): 1.09 fold enrichment (6-mer frequency, TF over GST control) | binding signal (ELF1): 1.09 fold enrichment (6-mer frequency, TF over GST control) | binding signal (EHF): 1.1 fold enrichment (6-mer frequency, TF over GST control) | binding signal (SPIB): 1.11 fold enrichment (6-mer frequency, TF over GST control) | binding signal (ELK3): 1.03 fold enrichment (6-mer frequency, TF over GST control) | binding signal (SPIC): 1.1 fold enrichment (6-mer frequency, TF over GST control) | binding signal (ELF4): 1.07 fold enrichment (6-mer frequency, TF over GST control) | binding signal (ELK4): 1.06 fold enrichment (6-mer frequency, TF over GST control) | binding signal (ETV1): 1.1 fold enrichment (6-mer frequency, TF over GST control) | binding signal (ERF): 1.07 fold enrichment (6-mer frequency, TF over GST control) | binding signal (ETV3L): 1.08 fold enrichment (6-mer frequency, TF over GST control) | binding signal (SPDEF): 1.04 fold enrichment (6-mer frequency, TF over GST control) | binding signal (ETV7): 1.04 fold enrichment (6-mer frequency, TF over GST control) | binding signal (ETV3): 1.13 fold enrichment (6-mer frequency, TF over GST control) | binding signal (ETV6): 1.03 fold enrichment (6-mer frequency, TF over GST control)
